Values joined by “and” are separate entries in the source; they are usually repeats but may differ in a detail not shown here. Equal entries are not always repeated. Inconclusive results are not listed. Values without a mark were called inactive. Active and inactive are the calls of the source. Unless noted, calls come from the whole dose curve; as a rule, active = well fitted curve in the direction sought with a large enough effect; inconclusive = small, poorly fitted or top-dose-only effect, or another doubt; inactive = no such curve, though single readings can be large; an effect the other way counts as inactive or inconclusive.

The target of experiment [1] is Cellular tumor antigen p53 (Homo sapiens) (UniProt P04637). The experiment in a line: Primary qHTS for small molecule compounds that upregulate eGFP-tagged delta133p53alpha (in N-terminal) cells. (AID 2060322).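 For activation: cells pre-induced with doxycycline then dosed without doxycycline; series mostly up to about 56 µM; 0% = DMSO vehicle and 100% = reference activator.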 Note: nearly all actives have a fitted effect of over 75% in size. Note: potency is the fitted concentration of half-maximal effect. To be noted: NCI-H358 eGFP-delta133p53alpha fluorescence, 24 h; activation: hits give high values. A digest of the protocol:
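NCI-H358 cells pre-induced 24 h with 10 ng/ml doxycycline for eGFP-delta133p53alpha, plated dox-free and exposed 24 h at 37C to titrated compounds. Fixed, Hoechst-stained; gated GFP peak intensity by laser scanning cytometry, normalized to DMSO (0%) and 57.5 uM 5-azacytidine (100%).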

The target is the same in experiment [2]. The experiment in a line: Primary qHTS for small molecule compounds that upregulate eGFP-tagged delta133p53alpha (in C-terminal) cells. (AID 2060324). Note: potency is the fitted concentration of half-maximal effect. In short, it runs like this:
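Concentration-response screen: compounds titrated onto pre-induced NCI-H358 D133p53a-eGFP cells, incubated one day, fixed with 3.5% PFA. Per-cell GFP peak intensity was gated, then normalized against intraplate controls.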
In general terms: Quantitative high-throughput screening tests each substance at several concentrations.

The target of experiment [3] is Retinaldehyde dehydrogenase 3 (Homo sapiens) (UniProt P47895). The experiment in a line: qHTS for Inhibitors of the Aldehyde Dehydrogenase Family (ALDH1A3) Validation screen (AID 2061312). Note: % is set by controls: 0 for no effect and ±100 for the full control effect; nearly all actives have a fitted effect of over 45% in size.
The target of experiment [4] is Aldehyde dehydrogenase, mitochondrial (Homo sapiens) (UniProt P05091). Put plainly: qHTS for Inhibitors of the Aldehyde Dehydrogenase Family (ALDH2) Validation screens (AID 2061302; active = well fitted inhibition curve with a large enough effect; title and protocol of this record describe different tests; note: potency is the fitted concentration of half-maximal effect).
Experiment [5] in a line: BET inhibitor-based combinations targeting novel dependencies in MECOM-rearranged (r) AML: HNT-34 cell line (AID 2202234). Note: nearly all actives have a fitted effect of over 35% in size. Note: potency is the fitted concentration of half-maximal effect. A digest of the protocol: (§1)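 Using pin-tool transfer, drugs were added in 11 doses to cells (500/well), incubated 48 hr, and assessed with CellTiter-Glo. Z-AUC is a mean-centring transformation applied separately to each screened line.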
Experiment [6] can be described thus: BET inhibitor-based combinations targeting novel dependencies in MECOM-rearranged (r) AML: UCSD-AML1 cell line (AID 2202235). Note: nearly all actives have a fitted effect of over 40% in size. Note: potency is the fitted concentration of half-maximal effect. A digest of the protocol:
as §1

Experiment [7] is described as follows: BET inhibitor-based combinations targeting novel dependencies in MECOM-rearranged (r) AML: AML-191 cell line (AID 2202236; note: nearly all actives have a fitted effect of over 35% in size; note: potency is the fitted concentration of half-maximal effect). A digest of the protocol:
(§2)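 Viability of cells (500 per well) is scored by luminescent CellTiter-Glo at 48 hr post-dosing. Eleven-point titrations are normalized to DMSO and empty controls and reduced to AUC values.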

Experiment [8] in a line: BET inhibitor-based combinations targeting novel dependencies in MECOM-rearranged (r) AML: AML-194 cell line (AID 2202237; note: nearly all actives have a fitted effect of over 40% in size; note: potency is the fitted concentration of half-maximal effect). In short, it runs like this: as §2
Experiment [9] addresses Retinal dehydrogenase 2 (Homo sapiens) (UniProt O94788). Put plainly: qHTS for Inhibitors of the Aldehyde Dehydrogenase Family (ALDH1A2) Confirmation screens (AID 2061314). Note: % is set by controls: 0 for no effect and ±100 for the full control effect; nearly all actives have a fitted effect of over 65% in size.
For experiment [10], the target named is Aldehyde dehydrogenase 1A1 (Homo sapiens) (UniProt P00352). Put plainly: qHTS for Inhibitors of the Aldehyde Dehydrogenase Family (ALDH1A1) Confirmatory screens (AID 2061316). Note: nearly all actives have a fitted effect of over 65% in size. Note: potency is the fitted concentration of half-maximal effect.
Experiment [11] in a line: BET inhibitor-based combinations targeting novel dependencies in MECOM-rearranged (r) AML: SET-2 cell line (AID 2202231).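 For viability: plate controls were DMSO treated cells for no effect and wells without cells for full effect.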 Note: nearly all actives have a fitted effect of over 35% in size. Note: potency is the fitted concentration of half-maximal effect. The following applies: SET-2 AML cells viability, CellTiter-Glo luminescence, 48 h; viability: hits give low values, concentration not given here. In short, it runs like this: as §2
A short description of experiment [12]: BET inhibitor-based combinations targeting novel dependencies in MECOM-rearranged (r) AML: MV-4-11 cell line (AID 2202233). Note: nearly all actives have a fitted effect of over 45% in size. Note: potency is the fitted concentration of half-maximal effect. A digest of the protocol: as §1
A short description of experiment [13]: BET inhibitor-based combinations targeting novel dependencies in MECOM-rearranged (r) AML: OCI-AML3 cell line (AID 2202232). Note: nearly all actives have a fitted effect of over 35% in size. Note: potency is the fitted concentration of half-maximal effect. To be noted: Potency: OCI-AML3 viability. In short, it runs like this:
as §2

In experiment [14] the target is Retinaldehyde dehydrogenase 3 (Homo sapiens) (UniProt P47895). The experiment in a line: qHTS for Inhibitors of the Aldehyde Dehydrogenase Family (ALDH1A3) Primary screen (AID 2061315).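 Note: plate controls were DMSO vehicle for no effect and reference inhibitor for full effect.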
A short description of experiment [15]: qHTS for Inhibitors of the Aldehyde Dehydrogenase Family (ALDH1A2, ALDH1A3, ALDH2, ALDH3A1) (AID 2061307). Note: % is set by controls: 0 for no effect and ±100 for the full control effect; nearly all actives have a fitted effect of over 50% in size.
Experiment [16] has as its target Aldehyde dehydrogenase, mitochondrial (Homo sapiens) (UniProt P05091). The experiment in a line: qHTS for Inhibitors of the Aldehyde Dehydrogenase Family (ALDH2) Confirmatory screens (AID 2061303; active = well fitted inhibition curve with a large enough effect; title and protocol of this record describe different tests; note: % is set by controls: 0 for no effect and ±100 for the full control effect; nearly all actives have a fitted effect of over 45% in size).
The target is the same in experiment [17]. The experiment in a line: qHTS for Inhibitors of the Aldehyde Dehydrogenase Family (ALDH2) Primary screen (AID 2061308).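 Note: plate controls were vehicle for no effect and reference inhibitor for full effect; nearly all actives have a fitted effect of over 55% in size.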
Experiment [18] has as its target Retinaldehyde dehydrogenase 3 (Homo sapiens) (UniProt P47895). The experiment in a line: qHTS for Inhibitors of the Aldehyde Dehydrogenase Family (ALDH1A3) Confirmatory screens (AID 2061311). Note: nearly all actives have a fitted effect of over 60% in size. Note: potency is the fitted concentration of half-maximal effect.

Chain of Cellular tumor antigen p53 (Homo sapiens) (P04637 whole entry, looked up): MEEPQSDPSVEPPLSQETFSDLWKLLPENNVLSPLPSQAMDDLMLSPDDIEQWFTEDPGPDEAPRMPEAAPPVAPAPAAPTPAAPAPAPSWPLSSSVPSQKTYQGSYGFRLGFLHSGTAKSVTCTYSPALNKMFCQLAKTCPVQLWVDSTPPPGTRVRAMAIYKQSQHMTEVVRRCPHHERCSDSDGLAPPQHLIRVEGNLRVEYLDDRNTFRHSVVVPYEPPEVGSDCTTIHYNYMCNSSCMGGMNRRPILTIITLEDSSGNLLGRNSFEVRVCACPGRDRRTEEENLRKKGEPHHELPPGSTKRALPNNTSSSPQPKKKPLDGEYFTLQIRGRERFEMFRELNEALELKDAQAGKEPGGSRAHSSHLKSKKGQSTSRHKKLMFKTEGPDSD

On to `CCCCCCCC/C=C\CCCCCCCC(=O)NCc1ccc(O)c(OC)c1`, for which the activation in experiment [1] was -13% and -42.7%. For the same molecule, the Potency result in experiment [2] and in [3] was “inactive” throughout.
Take `C[C@@H](N)C1CCC(C(=O)Nc2ccncc2)CC1` (stereo not given in full): the activation in [1] was -43.5% and -9.78%. For the same molecule, the Potency result in [2], in experiment [4], in experiment [5], in [6], in experiment [7] and in experiment [8] was “inactive” throughout.
As for `Oc1ccccc1O`, in experiment [1], the activation is -3.18%. The Potency result in experiment [2], in experiment [4] and in experiment [9] was “inactive” in each case. Moreover, the Potency in [10] is 11.3 µM (active).
What is called viability is a read-out of living cells in per cent, often relative to untreated cells. Turning to `CC(C)(C)C(=O)Oc1ccc(S(=O)(=O)Nc2ccccc2C(=O)NCC(=O)O)cc1`, the activation in [1] is -5.86% and -2.63% and -11.2%. Moreover, the Potency entry in [2], in experiment [4], in experiment [12], in experiment [5], in experiment [6] and in [7] was “inactive” throughout. The Potency entry in [8] was “inactive”. The viability in experiment [11] was 111%.
On to `Cc1ccc(S(=O)(=O)N[C@@H](Cc2ccccc2)C(=O)CCl)cc1`, for which the Potency in experiment [1] is 24.3 µM (active); in experiment [2], 26.9 µM (active); in experiment [10] it was 0.565 µM (active); in experiment [11] it was 18.6 µM (active); in experiment [13], 16.6 µM (active); in [12], 13.2 µM (active). Further, the Potency in experiment [5] is 13.2 µM (active); in experiment [7], 20.9 µM (active); in experiment [8], 23.5 µM (active). In experiment [4], the Potency result was “inactive”.
On to `CC[C@@]1(O)C(=O)OCc2c1cc1n(c2=O)Cc2cc3c(CN(C)C)c(O)ccc3nc2-1`, for which the Potency is 24.6 µM (active) and 3.38 µM (active) in experiment [1]; 6.75 µM (active) in experiment [2]; 0.0372 µM (active) in [11]; 0.0186 µM (active) in [13]; 0.0118 µM (active) in experiment [12]; 0.0083 µM (active) in experiment [5]. In addition, the Potency in [6] is 0.0166 µM (active); in experiment [7] it was 0.0209 µM (active). For the same molecule, the Potency entry in experiment [4] and in [14] was “inactive” throughout.
Turning to `NCCc1cnc[nH]1`, the activation in [1] was -5.21% and -25.1% and -31.8%. Also, the Potency result in experiment [2], in [4], in [13], in [5], in experiment [6] and in experiment [7] was “inactive” each time. Also, the Potency entry in experiment [8] is “inactive”. In addition, in experiment [11], the viability is 93.4%. The Potency in [12] was 8.33 µM (active).
With `CC[N+](CC)(CC)CCOc1cccc(OCC[N+](CC)(CC)CC)c1OCC[N+](CC)(CC)CC`, the activation in experiment [1] was -9.51% and 5.08% and -25.7%. The Potency entry in experiment [2], in experiment [4], in [13], in [12], in experiment [5] and in experiment [6] was “inactive” throughout. Also, the Potency entry in [7] and in experiment [8] was “inactive” each time. Moreover, the viability in experiment [11] is 113%.
Turning to `O=c1cc(N2CCOCC2)oc2c(-c3ccccc3)cccc12`, the activation in experiment [1] was 3.72% and -10.8%. Moreover, the Potency result in experiment [2] and in experiment [4] was “inactive” in each case. Besides, the Potency in experiment [12] was 13.2 µM (active).
For the molecule `Nc1c2c(nc3ccccc13)CCCC2`, in experiment [1], the activation is -15.6% and 9.21% and -7.03%. For the same molecule, the Potency result in experiment [2], in experiment [4], in [3] and in [7] was “inactive” throughout.
In the case of `C[C@H](Cc1ccc(O)c(O)c1)[C@@H](C)Cc1ccc(O)c(O)c1`, the activation in [1] is 8.19%. Also, the Potency result in experiment [2] was “inactive”. The Potency in experiment [4] is 15.8 µM (active); in experiment [13], 3.32 µM (active); in [12], 2.95 µM (active); in [5], 8.33 µM (active); in experiment [7], 11.8 µM (active).
Take `Clc1ccc2c(N3CCN(CCCN4CCN(c5ccnc6cc(Cl)ccc56)CC4)CC3)ccnc2c1`: the activation in experiment [1] is 26.5%. In addition, the Potency entry in experiment [2], in experiment [15], in [13], in [5], in experiment [6] and in experiment [7] was “inactive” each time. For the same molecule, in [8], the Potency entry was “inactive”. Further, the viability in experiment [11] is 76.4%.
On to `O=C1NC(c2cccc([N+](=O)[O-])c2)=CCN1c1ccccc1O`, for which the activation in [1] is 5.67% and -12.4%. The Potency entry in experiment [2], in experiment [4] and in experiment [10] was “inactive” each time.
On to `Cc1c(OCC(F)(F)F)ccnc1CS(=O)c1nc2ccccc2[nH]1` (stereo not given), for which the activation in experiment [1] is 8.47% and 28.3%. Further, the Potency entry in experiment [2], in experiment [4], in experiment [5], in experiment [6], in experiment [7] and in [8] was “inactive” each time.
With `COc1ccccc1N1CCN(CCN2C(=O)CC3(CCCC3)CC2=O)CC1`, the activation in experiment [1] is 3.57% and -22.5%. Further, the Potency entry in [2], in experiment [16], in experiment [15], in [17], in experiment [18] and in experiment [9] was “inactive” each time. Moreover, the Potency entry in [14] was “inactive”.
On to `O=Nc1c(-c2c(O)[nH]c3cc(Br)ccc23)[nH]c2ccccc12`, for which the activation in experiment [1] was 17.1% and -39.3%. Besides, the Potency result in experiment [2] and in [4] was “inactive” in each case. Further, the Potency was 5.25 µM (active) in [11]; 11.8 µM (active) in experiment [13]; 0.263 µM (active) in [12]; 2.63 µM (active) in experiment [5]; 13.2 µM (active) in experiment [6]; 14.8 µM (active) in [7]. Also, in [8], the Potency was 14.8 µM (active).
For the molecule `Cn1c(=O)c2[nH]c(-c3ccc(S(=O)(=O)O)cc3)nc2n(C)c1=O`, in experiment [1], the activation is 1.02%. The Potency entry in experiment [2], in [16], in [15], in experiment [18], in experiment [3] and in [9] was “inactive” in each case. In [10], the Potency result is “inactive”.
`N#C/C(=C\c1ccc(O)c(O)c1)C(=O)NCCCNC(=O)/C(C#N)=C/c1ccc(O)c(O)c1`: in experiment [1], the activation is -33.4%. Besides, in [2], the Potency entry is “inactive”. The Potency in experiment [18] was 2.83 µM (active).
With `Cn1ccc2cc3c(cc21)CCN3C(=O)Nc1cccnc1`, the activation in [1] is 20.1% and 12% and -55.1%. Also, the Potency entry in [2], in [4], in experiment [12], in experiment [6], in experiment [7] and in experiment [8] was “inactive” throughout. For the same molecule, in [11], the viability was 105%.
`O=C(Nc1cccc(C(=O)Nc2ccc(S(=O)(=O)O)c3cc(S(=O)(=O)O)cc(S(=O)(=O)O)c23)c1)Nc1cccc(C(=O)Nc2ccc(S(=O)(=O)O)c3cc(S(=O)(=O)O)cc(S(=O)(=O)O)c23)c1`: the activation in experiment [1] is -8.79%. Besides, the Potency result in experiment [2] and in experiment [3] was “inactive” throughout.

The values above are taken from PubChem BioAssay (NCATS).
